# Data published in ChEMBL document CHEMBL3988442, “University of Dundee, Small-Polar-MMV Screening Library” (2021).
# Target: T1, Aspartate--tRNA(Asp/Asn) ligase (Mycobacterium tuberculosis (strain ATCC 25618 / H37Rv)) (UniProt P9WFW3)
# T1 sequence (whole entry): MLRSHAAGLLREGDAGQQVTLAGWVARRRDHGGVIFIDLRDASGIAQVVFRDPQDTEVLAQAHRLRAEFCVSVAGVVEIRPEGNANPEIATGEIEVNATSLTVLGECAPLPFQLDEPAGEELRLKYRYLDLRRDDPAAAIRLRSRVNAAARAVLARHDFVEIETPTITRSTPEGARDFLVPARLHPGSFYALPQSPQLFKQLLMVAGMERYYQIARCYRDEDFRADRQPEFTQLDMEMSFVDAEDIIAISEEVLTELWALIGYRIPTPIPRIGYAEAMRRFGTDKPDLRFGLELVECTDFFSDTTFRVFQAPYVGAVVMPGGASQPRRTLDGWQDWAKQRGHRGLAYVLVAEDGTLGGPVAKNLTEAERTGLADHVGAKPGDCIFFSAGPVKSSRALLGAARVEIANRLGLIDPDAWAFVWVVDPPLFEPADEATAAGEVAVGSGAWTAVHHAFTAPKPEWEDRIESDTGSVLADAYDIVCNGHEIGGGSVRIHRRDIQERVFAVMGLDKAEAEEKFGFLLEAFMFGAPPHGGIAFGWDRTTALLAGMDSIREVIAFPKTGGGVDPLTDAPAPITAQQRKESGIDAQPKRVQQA
# Test: Assay for Asp RNA synthetase-1 from Mycobacterium tuberculosis
# Assay type: functional
# Set-up: scale not given: in the data most compounds retested in dose-response had high values
# Conditions: 30 µM
row,SMILES,Percent Effect
1,CN1CCCN(C[C@@H]2CN(C(=O)CCC3CCCC3)C[C@@H]2CO)CC1,6.99%
2,O=C(CCc1cccs1)N1CCCCC1Cn1cccn1 (stereo not given),-2.77%
3,O=C(NCC1CC1)[C@@H]1CCO[C@@H]2CCN(Cc3ccco3)C[C@H]21,7.48%
4,Cc1ccc(CN2CCn3cc(CN(C)Cc4ccco4)nc3C2)o1,1.01%
5,COc1ccc(CN(C)C(=O)NCc2c(C)cc(C)[nH]c2=O)cc1,0.281%
6,CC(=O)N1CCOC(c2cc(N3CC(O)C3)nc(C)n2)C1 (stereo not given),-3.6%
7,CC(NC(=O)NCCCc1n[nH]c(N)c1C#N)c1ccccc1 (stereo not given),1.03%
8,CN(C)C(=O)c1ccc2c(c1)N(C)C(CC(=O)NCCC(C)(C)C)CO2 (stereo not given),0.279%
9,CCn1ncc(CN2CCc3c(nc(-c4cccnc4)[nH]c3=O)C2)c1C,-5.25%
10,Cc1ccc(CN2CCc3c(C(=O)N(C)C)nn(C)c3C2)s1,1.82%
11,Cc1ccc(CN2CCOC3(CCCN(C(=O)c4ccco4)C3)C2)s1 (stereo not given),4.58%
12,OCC1CCCN1c1cc(NCCc2c[nH]c3ccccc23)ncn1 (stereo not given),11.5%
13,CCN1CCN(C2CCN(Cc3c(C)noc3C)CC2)C1=O,-5.48%
14,CC(C)Cc1cc(C(=O)NCCc2ccc(S(C)(=O)=O)cc2)[nH]n1,3.53%
15,OC1CCCN(Cc2c(-c3ccco3)[nH]c3ncccc23)C1 (stereo not given),-0.134%
16,Cc1occc1C(=O)N1CCc2ncnc(-c3cnn(C)c3)c2CC1,-0.55%
17,O=C(c1cnco1)N1CCCC(Cc2nccs2)C1 (stereo not given),1.57%
18,CC(=O)N1CC[C@H]2OCC[C@@]2(C(=O)NCc2ccco2)C1,0.379%
19,Cc1noc(C)c1-c1cnc(CC2CCN(C(=O)c3cc[nH]n3)C2)cn1 (stereo not given),4.09%
20,CS(=O)(=O)CCN1CCC2(CCCN(C3CCOCC3)C2=O)C1 (stereo not given),1.8%

row,SMILES,Percent Effect
1,COCCn1nc(C(=O)N2CCCC2c2cccc(F)c2)ccc1=O (stereo not given),2.11%
2,Cc1cccc(CN(C)Cc2nc3c(cnn3C)c(=O)[nH]2)c1,3.62%
3,CC(C)c1nnc2n1CCN(Cc1csc(CC(=O)N(C)C)n1)C2,-7.04%
4,O=C1OC2(CCN(C3CCCOC3)CC2)CN1CCc1ccccc1 (stereo not given),1.52%
5,CC(=O)NC(C)(C)C(=O)Nc1ncc(Cc2ccc(C)c(F)c2)s1,-1.27%
6,CS(=O)(=O)Cc1cccc(C(=O)N2CCCC(n3cccn3)C2)c1 (stereo not given),-2.52%
7,Cc1csc(N2CCN(C(=O)CCC(=O)c3ccc(C)s3)CC2)n1,-2.27%
8,Cc1cnc2c(S(=O)(=O)NCC3CCN(C4CC4)C3)cccc2c1 (stereo not given),3.65%
9,COc1c(C2CCCN2C(=O)c2cncnc2C)c(C)nn1C (stereo not given),4.44%
10,Cc1ccsc1CNC(=O)Cc1c(C)nc2c(c1C)c(=O)[nH]n2C,-4.18%
11,Cc1n[nH]c(C)c1-c1cnc(CC2CCN(C)C2)cn1 (stereo not given),-0.897%
12,CC(C)(C)c1nnc(CN2CCn3c(nnc3C3CC3)C2)o1,8.8%
13,CC(Cn1cccn1)NC(=O)Cc1cccs1 (stereo not given),-2.6%
14,CCNC(=O)c1ccnc(NCC2COc3cc(OC)ccc3C2)c1 (stereo not given),-2.64%
15,Cn1cc(-c2cnc(N3CCOCC3)nc2)cc1C(=O)NCCO,8.57%
16,c1cnc2c(c1)cc(C1CCOCC1)n2CCN1CCOCC1,3.26%
17,CCC(=O)N(C)C1CCN(Cc2ncc(C)c(OC)c2C)CC1,-0.759%
18,c1cnnc(NCC2CN(Cc3cccc4c3OCCO4)CCO2)c1 (stereo not given),-1.18%
19,CN(Cc1ccco1)Cc1ccccc1CNC(=O)c1ccncc1,-0.97%
20,CCN1CCCn2c(nc(CNC(=O)c3ccsc3)cc2=O)C1,7.56%
